About 1,100 (1.7%) of roughly 63,000 compounds were called active. Rule as the data show it: active = cytotoxicity above about 50%; inactive = the rest. For the sample, actives were picked, then their nearest neighbours and some compounds at random. Results with a measured potency or affinity are listed apart.

A short description of this assay: HPDE-C7 pancreatic duct cell viability loss – fluorescence, HTS (AID 430).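 Also: cells exposed to compound for 48 hours before viability readout; 0% = vehicle and 100% = reference cytotoxic drug.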 The settings on record: HPDE-C7 pancreatic duct cells viability, at 10 µM, hits give high values.
Regarding `Cn1c(=O)[nH]c(=O)c2c1nc(N1CCOCC1)n2CC(O)COc1ccccc1` (centres undefined), the cytotoxicity was -10.9% (inactive).

Consider `O=C(c1ccco1)N1CCN(C(=O)c2cnn3c2NC(c2cccs2)CC3C(F)(F)F)CC1` (centres undefined), for which the cytotoxicity is -5% (inactive).

`Cc1ccc(-c2csc3nnc(SCC(=O)Nc4nsc(-c5ccccc5)n4)n23)cc1`: the cytotoxicity was -4.6% (inactive).

Regarding `Oc1c(-c2cc(-c3ccco3)[nH]n2)ccc2ccccc12`, the cytotoxicity is 1.8% (inactive).

With `Cc1nc(SCC(=O)CC(=O)OC(C)C)c(C#N)c(C)c1C`, the cytotoxicity is -1.2% (inactive).

For `CCSc1nnc(NC(=O)CN(C)S(=O)(=O)c2ccc(F)cc2)s1`, the cytotoxicity was -4.8% (inactive).

In the case of `CCSc1nc2c(c(=O)[nH]c(=O)n2C)n1CC(O)COc1ccccc1C` (centres undefined), the cytotoxicity was -1.3% (inactive).

Turning to `C=CCNC(=O)C1CC(c2cccc(OC)c2)=NO1` (centres undefined), the cytotoxicity was -8.4% (inactive).

Regarding `Cc1ccsc1C1NC(=O)c2ccccc2N1` (centres undefined), the cytotoxicity is -19.5% (inactive).

Consider `COC(=O)c1ccc(Oc2cc(C)nc(NCc3ccccc3)n2)cc1`, for which the cytotoxicity was -4.2% (inactive).

For `O=C(Nc1ccc(Cl)cn1)c1cccc(F)c1`, the cytotoxicity is 53.4% (active).

For the compound `CNCCOCC(O)CSc1ccccc1` (centres undefined), the cytotoxicity was 1.2% (inactive).

Take `COc1cccc(C(=O)Nc2cccc(-c3nnc(-c4ccccc4)o3)c2)c1`: the cytotoxicity was 3.9% (inactive).

Consider `COc1ccc(-n2c(Cc3cccn3C)nnc2SCC(=O)NCC2CCCO2)cc1` (centres undefined), for which the cytotoxicity is -8.1% (inactive).

For the compound `O=C(O)c1cccc(Cn2cc(Br)cn2)c1`, the cytotoxicity is -12.3% (inactive).

Consider `CSC1=C(C#N)C2(CCCC2)C(C#N)=C(N)N1`, for which the cytotoxicity was 22.6% (inactive).

With `COc1cc2c(cc1OC)C(c1cc(OC)c(OC)c(OC)c1)NCC2` (centres undefined), the cytotoxicity was 4.6% (inactive).

Turning to `O=C1c2ccncc2C(=O)N1C1CCCCC1`, the cytotoxicity was -7.2% (inactive).

For the compound `COc1ccc2nc3c(cc2c1)c(NC(=O)c1cccs1)nn3CC(C)C`, the cytotoxicity was 50.8% (active).

Turning to `Cc1nc2c(C(=O)O)cnn2c(C)c1Cc1ccccc1F`, the cytotoxicity is -26.4% (inactive).

For `COC(=O)/C=C/S(=O)(=O)c1ccc(NC(C)=O)cc1`, the cytotoxicity is 102% (active).

As to `CN(c1ccc(O)cc1)c1nc(-c2ccccc2)cs1`, the cytotoxicity is 8% (inactive).

Take `Cc1cccc(-c2noc(CN(C(=O)CCc3ccccc3)C(C)C)n2)c1`: the cytotoxicity was -16.1% (inactive).

Take `COc1ccc(C(=O)c2coc3ccc(O)c(CN4CCCCC4)c23)cc1`: the cytotoxicity was 14.9% (inactive).

As for `O=C(OCCN1CCOCC1)c1cccnc1`, the cytotoxicity is 0.3% (inactive).

In the case of `COc1cccc(Cn2c(-c3nonc3N)nc3ccccc32)c1`, the cytotoxicity was 53.8% (active).

With `COCCn1nnnc1C(c1ccc(OC)cc1)N1CCC(C)CC1` (centres undefined), the cytotoxicity was -5.9% (inactive).

As for `Cn1nnnc1Sc1nc(-c2cccnc2)nc2ccccc12`, the cytotoxicity is 99.3% (active).

`CCC(c1nnnn1C1CCCCC1)N(Cc1ccco1)Cc1cc2ccc(OC)cc2[nH]c1=O` (centres undefined): the cytotoxicity was 56.8% (active).

In the case of `CCc1ccc(-c2nc(C(N)=O)c3[nH]c(=O)n(-c4ccccc4OC)c3n2)cc1`, the cytotoxicity is 52.3% (active).

Take `O=C(Cn1ncc2c(=O)oc3ccccc3c21)N1CCc2ccccc2C1`: the cytotoxicity is -15.7% (inactive).

Turning to `O=S(=O)(Nc1cccnc1)c1ccc2c(c1)OCCO2`, the cytotoxicity was -9.7% (inactive).

As to `COc1ccc(-c2noc(-c3ccccc3Cl)n2)cc1OC`, the cytotoxicity was 0.6% (inactive).

Turning to `COc1ccc(-c2oc3ncnc(NCCN4CCOCC4)c3c2-c2ccc(OC)cc2)cc1`, the cytotoxicity is 3.3% (inactive).

With `CCOC(=O)CSC1=C(C#N)C(c2ccco2)C(C(=O)Nc2cccc(C(F)(F)F)c2)=C(C)N1` (centres undefined), the cytotoxicity is 12.4% (inactive).

Turning to `Cc1ccc2[nH]c3c(N4CCOCC4)ncnc3c2c1`, the cytotoxicity was 5.1% (inactive).

For the compound `N#CC1=C(N)Oc2c(ccc3cccnc23)C1c1cccnc1` (centres undefined), the cytotoxicity is 62.4% (active).

Regarding `CCc1ccccc1NC(=O)CCc1nc(-c2ccc(C)cc2)no1`, the cytotoxicity was -5.6% (inactive).

Turning to `COC(=O)c1ccc(OC(=O)c2ccco2)cc1`, the cytotoxicity is -14.5% (inactive).

For the compound `O=C(Nc1cccnc1)c1cc2nc(C3CC3)cc(C(F)(F)F)n2n1`, the cytotoxicity is -15.8% (inactive).

As for `COc1ccccc1CC(=O)N1CCN(c2cccc(C(F)(F)F)c2)CC1`, the cytotoxicity was -10.2% (inactive).

`Cc1ccc2[nH]c(=O)c(CNC(C)(C)C)cc2c1`: the cytotoxicity was 1.4% (inactive).

`COc1ccccc1S(=O)(=O)Cc1ccc(C(=O)NC(C)c2ccc3c(c2)OCCO3)o1` (centres undefined): the cytotoxicity is -4.2% (inactive).

For the compound `Fc1cccc2sc(Nc3nnc(-c4ccco4)o3)nc12`, the cytotoxicity is 53.7% (active).

As for `CCOc1ccc2nc(C)cc(C(=O)O)c2c1`, the cytotoxicity is 33.6% (inactive).

On to `COc1cccc(C2CC(=O)Nc3cc4c(cc32)OCCO4)c1OC(C)C` (centres undefined), for which the cytotoxicity is 27.3% (inactive).

As for `COc1ccc(OC)c(C2CC(=O)c3c([nH]c(C(=O)OCC4CCCO4)c3C)C2)c1` (centres undefined), the cytotoxicity was 8.2% (inactive).

As to `CN(C)/C=C1\C(=O)c2ccc(N(C)C)nc2CC1c1ccccc1` (centres undefined), the cytotoxicity is 60.7% (active).

As to `COc1cccc(C2C(C#N)=C(N)OC3=C2C(=O)CCC3)c1OC(=O)c1ccco1` (centres undefined), the cytotoxicity was -11.1% (inactive).

Turning to `Cc1cc(NS(=O)(=O)c2ccc(NC(=O)c3ccoc3C)cc2)nc(C)n1`, the cytotoxicity is 2.9% (inactive).

Turning to `Cc1cc(C(=O)N2CC(C)CC(C)C2)n(-c2ccccc2)n1` (centres undefined), the cytotoxicity was -6.9% (inactive).

For `COc1ccccc1NC(=O)C1=C(C)Nc2ncnn2C1c1cccs1` (centres undefined), the cytotoxicity is 3.3% (inactive).

With `O=C(CSc1n[nH]c(=O)[nH]c1=O)c1ccccc1`, the cytotoxicity was 5% (inactive).

`Cc1cc(Cl)ccc1OCc1nc(-c2ccc(O)cc2)n[nH]1`: the cytotoxicity is 77.3% (active).

Regarding `c1ccc(-n2nnnc2Oc2cccc3cccnc23)cc1`, the cytotoxicity was 19.3% (inactive).

Turning to `CN1CCN(CC#CC2(O)CCCCC2)CC1`, the cytotoxicity was -31.9% (inactive).

Turning to `Cc1ccc(Nc2nc(N3CCOCC3)c3ccccc3n2)cc1`, the cytotoxicity is 30.7% (inactive).

For `CCCCC(c1nnnn1CS(=O)(=O)c1ccc(C)cc1)N1CCN(c2ccccc2)CC1` (centres undefined), the cytotoxicity is -30% (inactive).

Take `COc1cc2c(C#N)c(N3CCN(c4ccccc4OC)CC3)nc(N)c2c(N)n1`: the cytotoxicity is 54.8% (active).

As to `COc1ccc(NC(=O)CNc2cccc(C#N)c2)cc1Cl`, the cytotoxicity is 2.9% (inactive).

For `COc1ccccc1CN(Cc1ccco1)S(=O)(=O)c1ccc(-n2cnnn2)c(OC)c1`, the cytotoxicity was 19.4% (inactive).

For `COc1ccc(Cc2nc(-c3ccc(NC(=O)c4cccnc4)cc3)no2)cc1`, the cytotoxicity was 27.4% (inactive).

As for `COC(=O)Cc1cc(=O)[nH]c(Nc2nc3ccccc3o2)n1`, the cytotoxicity was 7.2% (inactive).

Turning to `COc1ccc(C(C)=O)c2c(O)cccc12`, the cytotoxicity is 9.1% (inactive).

With `CS(=O)(=O)Nc1ccc(C(=O)NCCSCc2ccco2)cc1`, the cytotoxicity is -13.9% (inactive).

Take `CC(=O)C1=C(C)NC(SCC(=O)c2ccc(Cl)cc2)=C(C#N)C1c1ccco1` (centres undefined): the cytotoxicity is 57.9% (active).

For `Cc1ccc(Cl)cc1N1CCN(C(=O)c2cn(C)c(=O)c3c2c2ccccc2n3C)CC1`, the cytotoxicity was 93.1% (active).

For the compound `COCCN(C(=O)Cc1cccs1)c1nnc(-c2cccnc2)s1`, the cytotoxicity was -0.4% (inactive).

`CCOc1cc(C(=O)N2CCc3cc(OC)c(OC)cc3C2)ccc1OC(F)F`: the cytotoxicity is 82.5% (active).

`COc1ccc(-c2cnc(SCC(=O)Nc3ccc4c(c3)OCO4)n2Cc2ccco2)cc1`: the cytotoxicity was 5% (inactive).

Regarding `COc1ccc(OC)c(S(=O)(=O)N(C)CC(=O)Nc2ccc3c(c2)OCCO3)c1`, the cytotoxicity is -1.4% (inactive).

Regarding `Cc1csc(NC(=O)c2sc3nc(-c4cccs4)ccc3c2N)n1`, the cytotoxicity was 60.5% (active).

Turning to `COc1cccc2sc(Nc3nnc(-c4cccs4)o3)nc12`, the cytotoxicity is 65.3% (active).

Take `CCCCOC(=O)c1ccc(NC(=O)c2ccoc2C)cc1`: the cytotoxicity is 3.4% (inactive).

As for `CC(=O)NC(CCS(C)(=O)=O)C(=O)Nc1c(C)cccc1C` (centres undefined), the cytotoxicity was 10.4% (inactive).

As for `COc1ccc(-c2nc(N)ncc2Oc2ccccc2Br)c(O)c1`, the cytotoxicity was -2.2% (inactive).

Take `COC(=O)c1ccc(CSc2nnc(NCc3ccccc3)s2)o1`: the cytotoxicity was -3.1% (inactive).

As to `CCCCNC(=O)CS(=O)Cc1nc(-c2cccc(C)c2)oc1C` (centres undefined), the cytotoxicity is 0.4% (inactive).

With `CCN(CC)S(=O)(=O)c1cccc(C(=O)Nc2nncs2)c1`, the cytotoxicity is -14.1% (inactive).

On to `CCOC(=O)CN(C(=O)CSc1nnc(-c2ccncc2)n1CCCN(C)C)c1ccccc1`, for which the cytotoxicity is -4.8% (inactive).

On to `COc1cccc(C(=O)Nc2nnc(-c3ccc(F)cc3)o2)c1`, for which the cytotoxicity was 31% (inactive).

Take `COc1ccc(C(NC(=O)c2ccco2)c2ccc(OC)c(OC)c2)cc1OC`: the cytotoxicity is -8.3% (inactive).

Take `COC(=O)CN1C(=O)C(O)(CC(=O)c2ccc(C)cc2)c2ccccc21` (centres undefined): the cytotoxicity was -28.9% (inactive).

Take `CCOc1ccc2ccccc2c1C(=O)N1CCOCC1`: the cytotoxicity was 2.5% (inactive).

Consider `CN(C)Cc1c(O)ccc2occ(C(=O)c3ccccc3)c12`, for which the cytotoxicity was 6.4% (inactive).

With `c1ccc2c(Cn3ccnc3)c[nH]c2c1`, the cytotoxicity was -14% (inactive).

As to `Cc1cc(Cl)ccc1OCCCC(N)=O`, the cytotoxicity is -4.7% (inactive).

For `CCOc1cc(C2C(C#N)=C(N)Oc3n[nH]c(CC)c32)ccc1OCCN1CCOCC1` (centres undefined), the cytotoxicity is -1.8% (inactive).

On to `CCOc1ccc(C(=O)N2CCc3cc(OC)c(OC)cc3C2)cc1OCC`, for which the cytotoxicity is 18.6% (inactive).

Take `CCCc1ccc(Oc2cn[nH]c2-c2ccc(O)cc2O)cc1`: the cytotoxicity is 44.2% (inactive).

As for `CN(C)CCCN1c2ccccc2Sc2ccccc21`, the cytotoxicity is 13.7% (inactive).

`O=C(Cn1c(=O)n2ncnc2c2c3c(sc21)CCCC3)c1ccccc1`: the cytotoxicity is -18.5% (inactive).

As for `O=C(c1ccc(Cl)cc1)C1CCN(C(=O)NC2CCCCC2)CC1`, the cytotoxicity was -11.6% (inactive).

`Cc1ccc(C2c3c(-c4ccccc4O)n[nH]c3C(=O)N2Cc2ccncc2)cc1` (centres undefined): the cytotoxicity was -3.9% (inactive).

These data come from PubChem BioAssay AID430 (Sanford-Burnham Center for Chemical Genomics, 2006).
